For 114 compounds, Potency results are on record in PubChem BioAssay AID588790 (National Center for Advancing Translational Sciences (NCATS), 2011).

Among all 1,200 compounds or so, about 85 (7%) were called active. Entries that show only a call come without a potency. The call rests on the fitted dose curve. The sample as a whole holds a higher share of actives than the screen did.
Potency means the concentration at half of the fitted maximal effect.

For the assay, the target named is Beta-2 adrenergic receptor (Homo sapiens) (UniProt P07550). As to the kind of experiment: qHTS assay of beta-arrestin-biased ligands of beta2-adrenergic receptor: Hit Validation with GloSensor. The note with it: W9-Glo22F cells, GloSensor cAMP luminescence, beta2AR agonism; activation: at 46.1 µM (top of the series). Summed up: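 Luminescence measured 10 min after GloSensor reagent addition at room temperature. Preceded by compound pinning onto W9-Glo22F cells that had been cultured overnight at 37 deg C under 5% CO2.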
Chain of Beta-2 adrenergic receptor (Homo sapiens) (P07550 whole entry, looked up): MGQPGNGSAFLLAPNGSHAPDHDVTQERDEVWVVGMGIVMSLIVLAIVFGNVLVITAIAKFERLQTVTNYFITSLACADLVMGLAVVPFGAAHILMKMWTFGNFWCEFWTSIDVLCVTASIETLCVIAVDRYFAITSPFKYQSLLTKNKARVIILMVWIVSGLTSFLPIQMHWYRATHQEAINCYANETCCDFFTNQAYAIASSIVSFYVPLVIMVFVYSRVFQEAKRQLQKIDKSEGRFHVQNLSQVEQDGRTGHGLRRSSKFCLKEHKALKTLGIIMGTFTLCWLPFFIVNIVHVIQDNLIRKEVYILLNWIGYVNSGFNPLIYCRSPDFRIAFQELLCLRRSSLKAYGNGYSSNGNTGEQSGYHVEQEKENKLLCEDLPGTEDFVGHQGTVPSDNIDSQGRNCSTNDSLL
Background: In qHTS, concentration-response curves come from the screen itself.
In the case of `CCOC(=O)c1cnc(-n2nc(C)cc2C)nc1N(C)C`, the Potency result was “inactive”.
Consider `COc1cc(/C=C2\CC(C(C)(C)C)C/C(=C\c3cc(OC)c(OC)c(OC)c3)C2=O)cc(OC)c1OC` (centres undefined), for which the Potency result was “inactive”.
For `COc1ccccc1NS(=O)(=O)c1ccc(NC(=O)Cc2cccs2)cc1` the value was 32.6 µM (active); for `Cc1ccccc1-c1nc2c3ccccc3nc(=S)n2[nH]1`, “inactive”; for `O=C(NC1CCCCC1)N(Cc1cc2cc3c(cc2[nH]c1=O)OCCO3)CC1CCCO1` (centres undefined), “inactive”.
`CCOC(=O)c1cnc(-n2nc(C)cc2C)nc1NC`: the Potency entry is “inactive”.
For `Cc1cc(C(=O)CN2C(=O)NC3(CCCc4ccccc43)C2=O)c(C)n1C` (centres undefined) the value was “inactive”; for `CCOC(=O)c1c(NC(=O)CSc2cccc[n+]2[O-])sc(C(=O)Nc2ccccc2)c1C`, “inactive”; for `CCn1c(SCC(=O)N/N=C/C=C\c2ccco2)nc2ccccc21`, “inactive”.
For `CCNC(=S)N/N=C/c1cccs1` the value was 5.8 µM (active).
The value for `CCCc1cc(SCC(=O)Nc2c(C)n(C)n(-c3ccccc3)c2=O)n2c(nc3ccccc32)c1C#N` was “inactive”.
With `C[C@H](NC(=O)c1ccccc1)C(=O)Nc1nc(-c2ccccn2)cs1`, the Potency result was “inactive”.
For `Oc1ccc(NCc2cccs2)cc1` the value was “inactive”.
For `NC(=S)N=Nc1c(O)n(CCCl)c2ccccc12` the value was 25.9 µM (active); for `Cc1cccc(NC(=S)NC(=O)C2CC2)c1`, “inactive”; for `COc1ccccc1-c1cc(C(=O)N2CCN(c3ccccc3OC)CC2)no1`, “inactive”.
For the compound `COc1ccc(C(CNC(=O)c2ccc(C)c(S(=O)(=O)Nc3ccccc3OC)c2)N2CCCC2)cc1` (centres undefined), the Potency result was “inactive”.
In the case of `O=C(NCc1ccco1)c1cccn2c(=O)c3c4c(sc3nc12)CCCC4`, the Potency result was “inactive”.
Regarding `CCCCCOCC1CC(C/C(C)=N/NC(N)=S)C(=O)O1` (centres undefined), the Potency entry is “inactive”.
With `CC1=NN(C(N)=S)C(=O)C1N=Nc1ccc(F)cc1` (centres undefined), the Potency entry is “inactive”.
On to `FC(F)(F)c1cc(Nc2ccccc2)nc(-c2ccccn2)n1`, for which the Potency is 18.4 µM (active).
As to `C=CCOc1ccc2ccccc2c1CNn1c(C)n[nH]c1=S`, the Potency is 8.2 µM (active).
In the case of `COc1ccc(-c2cc(C(F)(F)F)nc(SCC(=O)NCc3ccco3)n2)cc1OC`, the Potency is 13 µM (active).
The value for `CC(NCCc1ccc(O)cc1)C(O)c1ccc(O)cc1` (centres undefined) was 0.0116 µM (active); that for `Cc1[nH]c2ccccc2c1C(=O)C(C)OC(=O)c1ccc(NC(=O)CC#N)cc1` (centres undefined) was “inactive”.
For `CC(=O)Nc1ccc(NC(=O)Cn2nc(C(=O)Nc3ccc(C)cc3)ccc2=O)cc1`, the Potency entry is “inactive”.
Turning to `CC1=NN(C(N)=S)C(=O)C1N=Nc1cccc(C)c1` (centres undefined), the Potency entry is “inactive”.
For `COc1ccc2c(c1)c(=O)c(C(=O)c1ccccc1)cn2Cc1ccccc1` the value was “inactive”; for `Cc1cccc(NC(=S)N/N=C/c2cccc([N+](=O)[O-])c2)c1`, “inactive”; for `C/C(=N\NC(=S)NC1CCCCC1)c1cccs1`, “inactive”.
The value for `CC(C)C(=O)N1CCC2(CC1)Oc1ccc(Cl)cc1C(=O)C21CC(c2ccccc2)=NO1` (centres undefined) was “inactive”; that for `S=c1[nH]nc(-c2ccccc2)n1C1C=CCCC1` (centres undefined) was “inactive”.
The value for `COc1ccc(C(=O)C2CCCN(C/C=C/c3ccccc3OC)C2)c(OC)c1` (centres undefined) was 18.4 µM (active); that for `CC(C)Oc1ccc(/C=N/NC(N)=S)cc1` was “inactive”; that for `Cc1ccc(C(=O)N/C(=C\c2ccco2)C(=O)NCCc2c[nH]c3ccccc23)cc1` was “inactive”.
For `Cc1ccc(NC(=S)N2CCn3cccc3C2c2cccnc2)cc1` (centres undefined), the Potency result was “inactive”.
The value for `COc1ccc(NS(=O)(=O)c2ccc3oc(SC4CCOC4=O)nc3c2)cc1` (centres undefined) was “inactive”; that for `c1coc(CNc2nc3nonc3nc2NCc2ccco2)c1` was “inactive”; that for `COc1cccc(/C=N/Nc2ncc(C(F)(F)F)cc2Cl)c1O` was 25.9 µM (active).
For `Oc1ccccc1/C=N/Nc1nc2ccccc2o1` the value was “inactive”.
Consider `Cc1cc(/C=N/NC(N)=S)c(C)n1-c1ccc(Cl)cc1`, for which the Potency result is “inactive”.
For the compound `COc1ccccc1N=NC1C(=O)N(C(N)=S)N=C1C` (centres undefined), the Potency entry is “inactive”.
For `CCCOCc1ccc(O)c2ncccc12` the value was “inactive”.
The value for `COc1cc(CNc2ccc(O)cc2)cc(Br)c1OCc1ccccc1` was 14.6 µM (active); that for `C/C(=N\NC(=S)NCc1ccccc1)c1ccccc1F` was “inactive”.
`COc1ccc(/C=N/Nc2nncc3ccccc23)c(OC)c1`: the Potency entry was “inactive”.
For `CCN(CC)C(=O)CN(c1cccc(OC)c1)S(=O)(=O)c1ccc(C)cc1` the value was “inactive”; for `CC1CCC(NC(=O)c2ccc(S(C)(=O)=O)cc2)CC1` (centres undefined), 29.1 µM (active); for `CCNC(=S)N/N=C(\C)c1cccc(C(F)(F)F)c1`, “inactive”.
For `C=CCn1c(-c2ccccc2)c[nH]c1=S` the value was “inactive”; for `Cc1cc(N)n(Cc2cccs2)n1`, “inactive”; for `COc1c(O)cc(O)c2c(=O)cc(-c3ccccc3)oc12`, “inactive”.
Take `COc1ccc(/C=C/c2ccc3cccc(O)c3n2)c(OC)c1OC`: the Potency entry was “inactive”.
In the case of `CCN(CC)c1ccc(/C=N/Nc2nc(C)cc(C)n2)cc1`, the Potency result was “inactive”.
For `C=CCNc1nc(Cl)nc(NC2CCCCC2)n1`, the Potency was 23.1 µM (active).
Take `C/C(=N/NC(=O)c1ccoc1C)c1ccc(NC(=O)C2CCCC2)cc1`: the Potency entry is “inactive”.
Take `Cc1ccc(Nc2nc(CSc3nnc(-c4ccccc4C)n3C)cs2)cc1`: the Potency result was “inactive”.
The value for `CCOC(=O)C1=C(C)N(c2ccc(OC)cc2)C(=O)/C1=C\c1ccc(O)c(OCC)c1` was “inactive”; that for `NNc1ccc(Cl)nn1` was “inactive”.
The value for `O=C(/C=C/c1ccc(F)cc1)NC(=S)N1CCN(Cc2ccccc2)CC1` was “inactive”; that for `CC(C)CC(=O)NC(=S)Nc1ccc(Cl)cn1` was “inactive”.
Turning to `COc1ccc(NC(=S)N2CCc3ccccc3C2)cc1`, the Potency entry is “inactive”.
For `O=C(Nc1ccc(Nc2ccccc2)cc1)c1cc([N+](=O)[O-])ccc1Cl` the value was “inactive”; for `NC(=S)N/N=C/c1ccc(-c2cccc([N+](=O)[O-])c2)o1`, 20.6 µM (active); for `CC1CN(C(=S)NC(=O)c2ccc([N+](=O)[O-])cc2)CC(C)O1` (centres undefined), “inactive”.
The value for `O=C(Nc1nc(-c2ccccn2)cs1)Nc1ccc(F)cc1F` was “inactive”; that for `COc1cc(C(c2nnnn2C(C)(C)C)N2CCN(C)CC2)cc(OC)c1OC` (centres undefined) was “inactive”; that for `CCCOc1ccc(C(=O)Nc2nc(C)c(Cc3ccc4c(c3)OCO4)s2)cc1` was “inactive”.
The value for `CNc1sc(C(=O)c2ccccc2F)c(N)c1-c1nc2ccccc2s1` was 18.4 µM (active); that for `O=S(=O)(N1CCOCC1)N1CCOCC1` was “inactive”; that for `NC(=S)N/N=C/c1ncc(C(F)(F)F)cc1Cl` was “inactive”.
Take `CCOC(=O)N1C/C(=C\c2ccccc2)C(=O)/C(=C/c2ccccc2)C1`: the Potency entry was “inactive”.
For `CCCNC(=O)Cn1cnc2sc(C(=O)Nc3ccc4c(c3)OCO4)c(C)c2c1=O` the value was “inactive”; for `COCCNC(=S)N/N=C(\C)c1ccc(Cl)c(Cl)c1Cl`, “inactive”; for `C=CCNC(=S)N/N=C(\C)c1cccc(OC)c1`, “inactive”.
The value for `COc1c(-c2ccc(O)c(O)c2)oc2cc(O)cc(O)c2c1=O` was 20.6 µM (active).
The value for `Cn1c(/C=C/c2ccc([N+](=O)[O-])o2)nc2ccccc2c1=O` was “inactive”; that for `C[C@H](C(=O)CC(=O)OC(C)(C)C)[C@H](O)c1ccccc1` was “inactive”.
For the compound `Cc1nc(SCC(=O)N2CCOCC2)c2c3c(sc2n1)CCC3`, the Potency entry was “inactive”.
As to `COc1ccc(CNc2nc(SCC(=O)NCc3ccco3)nc3ccccc23)cc1`, the Potency result was “inactive”.
`CN(C)CCCn1c(SCC(=O)Nc2nccs2)nnc1-c1ccncc1`: the Potency result is “inactive”.
As for `C=C(C)CNC(=S)N/N=C/c1ccco1`, the Potency result is “inactive”.
Regarding `CCNc1nc(NCC)nc(N(C)/N=C/c2ccco2)n1`, the Potency is 20.6 µM (active).
The value for `COc1ccc(C(=O)C2CCCN(Cc3cnc(N4CCCC4)s3)C2)cc1OC` (centres undefined) was “inactive”; that for `Cc1ccc(NC(=S)NC(NC(=O)c2ccccc2)C(Cl)(Cl)Cl)c(C)c1` (centres undefined) was “inactive”.
The value for `CC(=O)Nc1ccc(S(=O)(=O)N2CCC(c3nnc(-c4ccc(C)cc4)o3)CC2)cc1` was “inactive”; that for `O=C(COC(=O)c1n[nH]c(=O)c2ccccc12)NCc1ccccc1` was “inactive”; that for `CCC(C(=O)Nc1cc(C)nn1-c1nc(C)cc(C)n1)c1ccccc1` (centres undefined) was 18.4 µM (active).
For `Cc1nn2c(nc1=O)NNC2(C)C(C)(C)C` (centres undefined) the value was “inactive”; for `CCOc1ccc(C(=O)Nc2ccccc2OC(F)F)cc1`, “inactive”.
For the compound `CCCCC(=O)N1CCCC(c2nc(-c3cccc(OC)c3)no2)C1` (centres undefined), the Potency result was “inactive”.
The value for `CCCCCC1CC(/C(C)=N/NC(N)=O)OC1=O` (centres undefined) was 29.1 µM (active).
The value for `O=C(CS(=O)(=O)c1ccccc1)Nc1nc2ccccc2s1` was “inactive”.
Take `CC(C)OC(=O)c1cn(-c2ccccc2)nc1-c1ccco1`: the Potency was 23.1 µM (active).
The value for `CCCNC(=O)COc1ccc2c(=O)c(Oc3ccccc3F)coc2c1` was “inactive”; that for `Cn1c(SCC(=O)N/N=C/C=C/c2ccco2)nc2ccccc21` was “inactive”; that for `Cc1nc2ccc(NC(=O)CS(=O)(=O)c3ccc(F)cc3)cc2s1` was “inactive”.
With `O=C(NCCN1CCOCC1)c1ccccc1Cl`, the Potency was 20.6 µM (active).
For `CCOC(=O)NC(=S)Nc1ccc(C(C)(C)C)cc1` the value was “inactive”; for `O=C1c2ccccc2[C@@H]2C[C@@H](O)[C@H](Nc3cccc4ccccc34)CCN12`, “inactive”.
On to `C=CCn1c(CCn2c3ccccc3c3ccccc32)n[nH]c1=S`, for which the Potency result was “inactive”.
The value for `COc1cnc(-c2ccccn2)nc1Oc1ccccc1` was 29.1 µM (active); that for `NC(=S)N/N=C/c1ccc(-c2ccccc2)o1` was “inactive”.
On to `Clc1cccc(Cl)c1C1Nc2cccc3cccc(c23)N1`, for which the Potency result is “inactive”.
The value for `CCN(CC)C(=O)[C@H]1CC(CC(=O)NCc2ccc(OC)c(OC)c2)C(=O)N2CCc3c([nH]c4ccccc34)[C@]12C` (some centres undefined) was “inactive”; that for `O=C(CN1C(=O)C2C3CC(C(Br)C3Br)C2C1=O)N1CCN(Cc2ccccc2)CC1` (centres undefined) was “inactive”.
As for `CCCCCCCCN1C(=O)N(C)C(N(O)C(=O)NC)C1(C)C` (centres undefined), the Potency entry is “inactive”.
For `N#CC1=C(N)OC2=C(CC/C2=C\c2ccccc2)C1c1ccccc1` (centres undefined) the value was “inactive”; for `COc1ccccc1N1CCN(C(=O)c2cc3ccccc3[nH]2)CC1`, “inactive”; for `N/C(=C\C(=O)c1cc(Cl)ccc1O)C(Cl)(Cl)Cl`, 23.1 µM (active).
For `C/C(=N\NC(=S)NC(C)C)c1ccco1` the value was “inactive”; for `C/C(=N\NC(=S)NC(C)C)c1ccccc1OC(F)F`, “inactive”.
Turning to `CC1(C)CC(C)(c2ccc(O)cc2O)N(c2cccc(Cl)c2)C(=S)N1` (centres undefined), the Potency entry is “inactive”.
As to `N#C/C(=C\c1cccc(O)c1)c1nc2ccccc2o1`, the Potency was 6.51 µM (active).
